Reference: PubChem BioAssay AID504652 (National Center for Advancing Translational Sciences (NCATS), 2011)
Out of some 360,000 compounds screened, about 11,000 (3.1%) were called active. Rule as the data show it: active = activity change below about -30%; inactive = the rest. Only a selection was taken, and actives are over-represented in it overall.
% is scaled to controls: 0 for no effect and ±100 for the full control effect.

The compounds below were run against D(1A) dopamine receptor (Homo sapiens) (UniProt P21728) (assay: Antagonist of Human D 1 Dopamine Receptor: qHTS). Conditions: HEK293 TREx D1 cells, calcium flux, dopamine EC80; at 10 µM; stronger effect = lower value.
Sequence of D(1A) dopamine receptor (Homo sapiens) (P21728 whole entry, looked up): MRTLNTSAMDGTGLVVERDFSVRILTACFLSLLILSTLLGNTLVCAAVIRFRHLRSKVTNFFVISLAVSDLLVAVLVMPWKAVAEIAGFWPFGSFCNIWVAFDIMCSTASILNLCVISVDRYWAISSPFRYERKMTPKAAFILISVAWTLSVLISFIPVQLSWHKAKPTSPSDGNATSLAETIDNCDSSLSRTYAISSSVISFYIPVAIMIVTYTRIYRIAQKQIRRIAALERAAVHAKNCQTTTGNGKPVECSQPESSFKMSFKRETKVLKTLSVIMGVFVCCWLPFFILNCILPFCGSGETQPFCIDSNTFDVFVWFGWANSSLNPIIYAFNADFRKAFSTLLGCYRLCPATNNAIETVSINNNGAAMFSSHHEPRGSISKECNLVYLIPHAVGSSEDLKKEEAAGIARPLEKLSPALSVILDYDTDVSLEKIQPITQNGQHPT
In short: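 HEK293 T-REx cells expressing inducible, force-coupled D1 receptor; no-wash Ca dye, 30–90 min RT. Cmpd → 180 s read at 1 Hz → EC80 DA → 180 s read.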
With `CCN(CC)c1cc(NC2CCCCC2)c2c3c(onc13)-c1ccccc1C2=O` the activity change, negative = inhibition was 8.94% (inactive).
In the case of `Cc1cccc(-c2nnc(SCC(=O)N3CCCc4ccccc43)o2)c1`, the activity change, negative = inhibition is reported as -12.2% (inactive).
In the case of `Cc1ccc(-c2cn3c(n2)sc2cc(C(=O)NCCCc4ccccc4)ccc23)cc1`, the activity change, negative = inhibition is reported as 7% (inactive).
`CC(=O)N1CCCc2cc(S(=O)(=O)N3CCC(C(=O)NCc4ccc(F)cc4)CC3)ccc21` was tested, and the activity change, negative = inhibition was -2.54% (inactive).
In the case of `Cn1nc(-c2ccccc2)c(CO)c1Sc1ccccc1`, the activity change, negative = inhibition is reported as -64.5% (active).
In the case of `Nc1nc(NC(=O)/C=C/c2ccccc2)nn1-c1ccccc1`, the activity change, negative = inhibition is reported as -60.9% (active).
`CC1CCCN(CCOCCOc2ccccc2-c2ccccc2)C1` (stereo unspecified) was tested, and the activity change, negative = inhibition was -48.5% (active).
In the case of `O=C1C=C(c2cc(C(F)(F)F)cc(C(F)(F)F)c2)C[C@@H](c2ccc3c(c2)OCO3)C1`, the activity change, negative = inhibition is reported as -12.8% (inactive).
For `CC(=O)N1CCCc2cc(S(=O)(=O)N3CCC(C(=O)NCc4ccc(C)cc4)CC3)ccc21`, the activity change, negative = inhibition was 12.1% (inactive).
`CC(=O)c1sc(N/N=C\c2ccc(C)cc2)nc1C` was tested, and the activity change, negative = inhibition was -54.7% (active).
With `CCOC(=O)c1c(NC(=O)/C=C/c2ccc(OC)cc2)sc2c1CCC(C)C2` (stereo unspecified) the activity change, negative = inhibition was -4.93% (inactive).
`Cc1cccc(C(=O)N2c3nc(-c4ccco4)nn3C3(CCCCC3)[C@@H]3CCCC[C@@H]32)c1` was tested, and the activity change, negative = inhibition was 4.44% (inactive).
`Cc1ccc(C(=O)Nc2nc(N)n(-c3ccccc3)n2)cc1` was tested, and the activity change, negative = inhibition was -1.57% (inactive).
In the case of `CCOC(=O)C1=C(CN2CCc3ccccc32)NC(=O)NC1c1ccc(Cl)cc1` (stereo unspecified), the activity change, negative = inhibition is reported as 19.3% (inactive).
With `CCOC(=O)N1CCC(Nc2c(NCCN3CCN(c4cccc(Cl)c4)CC3)c(=O)c2=O)CC1` the activity change, negative = inhibition was -24% (inactive).
For `Cc1ccc(S(=O)(=O)N2CCc3cc(C(=O)Nc4ccc(Cl)cc4C)ccc32)cc1`, the activity change, negative = inhibition was 3.15% (inactive).
In the case of `O=C(CSc1nnc(-c2cccs2)n1Cc1ccco1)c1ccc2c(c1)OCO2`, the activity change, negative = inhibition is reported as -31.7% (active).
With `COc1cccc(CNC(=O)Cc2csc(Nc3nc(=S)[nH]c4ccccc34)n2)c1` the activity change, negative = inhibition was -0.499% (inactive).
`Cc1cn(C)c(CC(=O)NCc2ccc(Cl)cc2)c1C(=O)O` was tested, and the activity change, negative = inhibition was -2.23% (inactive).
`Nc1ccc(C(=O)N2CCN(S(=O)(=O)c3ccc(Cl)cc3)CC2)cc1[N+](=O)[O-]` was tested, and the activity change, negative = inhibition was -1.4% (inactive).
`CCOc1ccc(CNC(=O)CCc2c(C)nn(-c3ccc(N4CCCCC4)nn3)c2C)cc1` was tested, and the activity change, negative = inhibition was -12.9% (inactive).
For `C=Cc1ccc(Cn2c(C(=O)OC)cc3sc(C)cc32)cc1`, the activity change, negative = inhibition was 21.5% (inactive).
In the case of `CCc1cccc(NC(=O)Cn2nc(CC)n3c(cc4cc(C)ccc43)c2=O)c1`, the activity change, negative = inhibition is reported as 4.91% (inactive).
In the case of `O=C(NCc1ccccc1Cl)c1cccn1-c1nnc(N2CCCCC2)s1`, the activity change, negative = inhibition is reported as -10.7% (inactive).
With `CCCNC(=O)c1ccc2c(c1)ncn2-c1ccc(C)cc1C` the activity change, negative = inhibition was -21.9% (inactive).
In the case of `CCCn1c(=N)n(CC(O)COc2ccccc2OC)c2ccccc21` (stereo unspecified), the activity change, negative = inhibition is reported as -15% (inactive).
